The source of these data is PubChem BioAssay (NCI).

Compounds without any hit were thinned out: in the full panel of roughly 83,000, 20% have a hit.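 Cell lines were cultured in 96-well plates, exposed to a single compound concentration, and assessed for percent growth 48 hours later.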 A number with no mark means an inactive call. Calls of active or inactive are those of the source. The calls were made as follows: active = growth percent below 10; inactive = the rest.

This assay deals with MDA-MB-468 breast. Description: NCI-60 one-dose screen, 48 h (100 = growth as untreated, 0 = no growth, -100 = all killed). The note with it: 10 µM unless noted.
With `CCNC1(NC#N)CCCCC1`, the growth was 101%.

Regarding `CCN(CC)CCCCNc1c2ccc(Cl)cc2nc2ccc(OC)cc12`, the growth is -42.7% (active).

As for `C/C(=N\NC(=O)c1ccccc1O)c1cccc(/C(C)=N/NC(=O)c2ccccc2O)n1`, the growth was 23.9%.

As for `CN(C)CCN1CCN(c2ncccc2C2Nc3ccccc3-n3cccc32)CC1` (stereo not given), the growth is 109%.

On to `CN1C(=O)CNC(=O)[C@H](NC(=O)c2nc3ccccc3cc2O)CSSC[C@H]1C(=O)NCCc1nc2ccccc2cc1O`, for which the growth is 16%.

Turning to `COc1ccc(Cn2cc3c(c2-c2cc(OC)c(OC)c(OC)c2)CCc2c(CN4CCCC4)noc2-3)cc1`, the growth was 50.7%.

For the compound `CN1CCN(Cc2ccc(NC(=O)c3cncc(C#Cc4cnc(N)c5ncccc45)c3)cc2C(F)(F)F)CC1`, the growth was -43.8% (active).

On to `O=C1C(c2c[nH]c3ccccc23)=C(c2coc3cc(Br)ccc23)C(=O)N1O`, for which the growth is 91.6%.

With `CC(CN1CCN(CCOCCO)CC1)CN1c2ccccc2Sc2ccc(Cl)cc21` (stereo not given), the growth is 40.9%.

For `CCCCCCNC(=O)Oc1ccc(/C(=C(/C)c2ccc(OC)cc2)c2ccc(OCCN3CCCCCC3)cc2)cc1`, the growth was 1.03% (active).

With `COc1ccc(C2=CC(c3ccc(OC)cc3Br)N3C=CSC3=N2)cc1` (stereo not given), the growth is 17.4%.

In the case of `CCOC(=O)c1c(Nc2nc3ccccc3s2)sc2c1CCC(=O)C2`, the growth is 94.8%.

As for `CN1CC[C@@H](c2c(O)cc(O)c3c(=O)cc(-c4ccccc4Cl)oc23)[C@@H]1CO`, the growth was -44.2% (active).

On to `O=C(Nc1ccc(Br)cc1F)c1cc(F)ccc1O`, for which the growth is -0.885% (active).

For `CC(C)=CCC/C(C)=C/CC/C(C)=C/CSC[C@H](NC(=O)CCCCCN1CCN(C)CC1)C(=O)NC1CCCCCC1`, the growth was 48.2%.

Regarding `COc1cc(-c2cc(C(=O)Nc3nc4ccccc4s3)nc3cc(-c4ccccc4)nn23)cc(OC)c1OC`, the growth was 59.6%.

Regarding `Cc1cccc2c3c(sc12)C(c1ccc(F)cc1)C(C#N)=C(N)O3` (stereo not given), the growth was 24.3%.

Consider `Clc1ccc(Cc2nc3ccccc3s2)cc1`, for which the growth was 104%.

Turning to `CC(=O)Nc1nc(C)c(-c2csc(Nc3ccccc3)n2)s1`, the growth is 4.66% (active).

Regarding `CCCCCCCCCCOC(=O)c1nn(C(C)=O)c2cc(C)c(C)cc12`, the growth was 111%.

In the case of `COc1ccc(NC(=S)Nc2ccccn2)cc1`, the growth was 104%.

Consider `CCn1c2ccc(/C=N/OCCCN(C)C)cc2c2cc(/C=N/OCCCN(C)C)ccc21`, for which the growth was -66.6% (active).

Turning to `CC(C)(C)n1cc(-c2ccnc(NCCCNS(=O)(=O)c3ccc(Cl)cc3)c2)c(-c2cccc(F)c2)n1`, the growth is 48.4%.

With `Nc1c(C(=O)Nc2ccccc2)sc2nc3c(cc12)CCCCC3`, the growth is -9.1% (active).

Regarding `N=C(N)c1ccc(-c2ccc(-c3ccc(Cl)cn3)s2)cc1`, the growth was -28.2% (active).

Turning to `C=CCn1c(SCC(=O)Nc2ccc(C(=O)/C=C/c3cc(OC)c(OC)c(OC)c3)cc2)nnc1-c1ccc(OC)cc1`, the growth was -26.5% (active).

Take `CN1C2CCC1/C(=C\c1ccc(Cl)cc1)C(=O)/C2=C/c1ccc(Cl)cc1`: the growth is 59.1%.

In the case of `CCN(CC)c1ccc2c(c1)OS(=O)(=O)N=C2`, the growth was 111%.

Consider `CC(C)[C@H]1CCC2=C3CC[C@]45OC(=O)[C@@]6(CCC(C)(C)C[C@H]64)CC[C@@]5(C)[C@]3(C)CC[C@@]21C`, for which the growth was 76.4% [100 µM].

Consider `CCCCN(CCCC)CCc1c(C)cc(C)c(CCN(CCCC)CCCC)c1O`, for which the growth was 0.281% (active).

On to `Cn1ccnc1C(=O)/C=C/C=C/c1ccc(C(=O)Nc2ccc(F)cc2)cc1`, for which the growth was 35.3%.

As to `N#CC(C#N)=NO`, the growth is 93.2%.

Regarding `Cc1ccc(C(=O)/C(=C\c2ccc([N+](=O)[O-])cc2)S(=O)Cc2ccc(Cl)cc2)cc1` (stereo not given), the growth is 24.3%.

As to `CCOc1cc(/C=N\NC(=O)N/N=C/c2ccc(O)c(OCC)c2)ccc1O`, the growth was 3.75% (active).

In the case of `O=C(NCCNC(=O)c1ccc(F)cc1)Nc1ccc(-n2cc(-c3ccncc3)c(-c3ccc(Cl)c(O)c3)n2)cc1`, the growth is -35.9% (active).

For `CC(C)CCSc1nc(Nc2ccccc2)c(C#N)c(-c2ccc(F)cc2)n1`, the growth is 60.6%.

As for `O=C(/C=C1\C=CN(CCCCCCF)c2ccccc21)n1ccc2ccccc21`, the growth was 84.9%.

As to `O=[N+]([O-])c1ccc(N/N=C/c2ccccc2O)nc1`, the growth is 10.3%.

Turning to `COc1ccc(C(C)=O)cc1S(N)(=O)=O`, the growth is 99.4%.

In the case of `ClCC(Cl)[C@@H]1CC2C=CC1C2` (stereo not given in full), the growth is 96%.
